# From PubChem BioAssay AID504332 (National Center for Advancing Translational Sciences (NCATS), 2011)
# Among all 350,000 compounds or so, about 31,000 (8.9%) were called active. Roughly 15% stayed inconclusive and do not appear here. The full list was thinned out, with actives kept by preference. A number with no mark means an inactive call. The call rests on the fitted dose curve; in most records, active means well fitted inhibition curve with a large enough effect; inconclusive means small, poorly fitted or top-dose-only effect; inactive means no such curve, though single readings can be large or run the other way.
# Molecular target: Histone-lysine N-methyltransferase EHMT2 (Homo sapiens) (UniProt Q96KQ7)
# Test: qHTS Assay for Inhibitors of Histone Lysine Methyltransferase G9a; further: nearly all actives have a fitted effect of over 75% in size
# Conditions: G9a H3K9 monomethylation, AlphaScreen, 2 h; series mostly up to 59 µM; activity, negative = inhibition: at the top concentration
# How it was run: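 AlphaScreen detection with an anti-monomethyl H3K9 antibody quantified product after a 2 h room-temperature reaction containing 500 nM biotinylated H3K9 peptide, 20 µM SAM and 20 nM enzyme, which had been preincubated 15 min with compound.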
# On the % scale 0 is the no-effect control and ±100 the full control effect; potency means the concentration at half of the fitted maximal effect.
# Histone-lysine N-methyltransferase EHMT2 (Homo sapiens), sequence (Q96KQ7 913-1193 limits assumed): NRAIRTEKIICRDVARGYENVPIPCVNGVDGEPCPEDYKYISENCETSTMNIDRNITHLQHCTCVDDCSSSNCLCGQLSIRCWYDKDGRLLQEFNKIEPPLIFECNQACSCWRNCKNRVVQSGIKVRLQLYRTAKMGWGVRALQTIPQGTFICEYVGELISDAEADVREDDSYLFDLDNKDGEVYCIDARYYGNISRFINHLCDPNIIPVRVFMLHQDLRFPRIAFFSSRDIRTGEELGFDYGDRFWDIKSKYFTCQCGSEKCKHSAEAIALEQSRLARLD
SMILES,"activity, negative = inhibition",Potency
COc1ccc(C(=O)NCc2ccc(C)cc2)cc1S(=O)(=O)N1CCCC1,-16.6% [at 0.0925 µM],–
O=C(c1c(F)cccc1F)N1CCN(S(=O)(=O)c2ccc3c(c2)OCCO3)CC1,-0.69% [at 0.501 µM],–
CCCc1[nH]nc2c1C(c1ccc(OC(=O)c3ccco3)cc1)C(C#N)=C(N)O2 (configuration not stated),-8%,–
O=C(CCc1cn(Cc2ccc(F)cc2)c2ccccc12)NC1CCCCC1,-29.5%,–
COc1ccc(N2C(=O)CC(N3CCC(C(N)=O)CC3)C2=O)cc1 (configuration not stated),–,14.1 µM (active)
Brc1ccccc1CN1CCC(Cc2ccccc2)CC1,–,44.7 µM (active)
CC(=O)Nc1ccc(C(=O)Nc2nc(-c3cc(C)n(Cc4ccccc4)c3C)cs2)cc1,0.836%,–
O=C(COC(=O)c1cc(S(=O)(=O)N2CCOCC2)ccc1Cl)NCCc1ccccc1,-2.95% [at 12.7 µM],–
CSc1ccccc1-c1nnc(NC(=O)c2ccc3c(c2)OCCO3)o1,64.6%,–
Cc1cc(C(=O)COc2ccc(Br)cc2F)c(C)n1C1CC1,-8.88%,–
Cc1ccc2nc(CNC(=O)c3ccccc3)[nH]c2c1,-1.03%,–
COc1ccc(S(=O)(=O)NCCSc2nnnn2-c2ccccc2)cc1,40.1%,–
COc1ccc(-c2cn(-c3ccc(OC)cc3)c(=S)[nH]2)cc1,–,1.41 µM (active)
CC1CCN(C(=O)c2cccc(S(=O)(=O)N3CCCc4ccccc43)c2)CC1,10.4% [at 2.33 µM],–
C#CCOc1ccc(C2CC(=O)Nc3c2c(C)nn3-c2nc(C)cc(C)n2)cc1 (configuration not stated),0.767%,–
Cc1csc(=NC(=O)c2ccccc2)n1CCO,-1.86%,–
COc1cc(Nc2nc3ccc(Cl)cc3n3cnnc23)cc(OC)c1OC,98.3% [at 102 µM],–
O=C(/C=C/c1c(Cl)cccc1Cl)NCc1ccccc1,21.8% [at 102 µM],–
CN(C1CCS(=O)(=O)C1)S(=O)(=O)c1ccc2ccccc2c1 (configuration not stated),5.42% [at 102 µM],–
Cc1c2cnn(-c3ccccc3)c(=O)c2c(C)n1C(C)C(=O)Nc1ccc(Br)cc1F (configuration not stated),0.253%,–
Cc1cccc(C)c1-n1c(C)cc(/C=C2\C(=O)NN(c3ccccc3)C2=O)c1C,–,15.8 µM (active)
CCOC(=O)c1sc(NC(=O)CSc2ncccn2)c(C#N)c1C,-13.3% [at 12.7 µM],–
CCOc1ccc(CN2CCCN(C)CC2)cc1,–,10 µM (active)
COc1ccc(-c2onc(C)c2C)cc1S(=O)(=O)NCC1CCN(Cc2cccc(F)c2)CC1,1.76%,–

SMILES,"activity, negative = inhibition",Potency
CCOc1ccc(CNC(=O)c2cccc(Nc3nc4ccccc4n4nnnc34)c2)cc1OC,7.41%,–
COc1ccccc1-n1c(-c2cc(-c3ccco3)[nH]n2)n[nH]c1=S,–,2.82 µM (active)
Cc1cc(C(=O)N/N=C/c2ccccn2)c2ccccc2n1,–,12.6 µM (active)
CCOC(=O)[C@H]1[C@H]2COc3cc(OC)ccc3[C@@H]2N2C(=O)N(c3ccc(Br)cc3)C(=O)[C@@]12C,-5.49% [at 102 µM],–
Cc1csc(=O)n1CC(=O)OCC(=O)N(CC(C)C)c1c(N)n(Cc2ccccc2)c(=O)[nH]c1=O,6.53% [at 102 µM],–
CCOC(=O)c1cc2c(=O)n3ccccc3nc2n(Cc2ccco2)c1=NC(=O)c1ccc(F)cc1,9.03%,–
O=C(CN1CCN(S(=O)(=O)c2ccc(F)cc2)CC1)NC1CC1,6.21% [at 102 µM],–
O=C(Nc1ccccc1F)c1ccc(S(=O)(=O)N2CCCCCC2)cc1,62.1% [at 12.7 µM],–
Cc1ccccc1CSc1nnc(-c2cccnc2)n1N,3.07% [at 12.7 µM],–
CCCN1CN=C(NS(=O)(=O)c2ccc(NC(C)=O)cc2)NC1,0.281%,–
O=C(Nc1ccccc1)N1CCN(Cc2ccccc2)CC1,–,2 µM (active)
COC(=O)C1(C)CC1(c1ccccc1)c1ccccc1 (configuration not stated),48.6% [at 102 µM],–
COc1cc(/C=C2\C(=N)N3N=C(CC(=O)N4CCOCC4)SC3=NC2=O)cc(OC)c1OC,78.5% [at 102 µM],–
COC(=O)c1cccc(NC(=O)CN2CCC(NC(=O)c3cc(OC)c(OC)c(OC)c3)CC2)c1,-30% [at 102 µM],–
FC(F)(F)c1cccc(Nc2ncnc3ccccc23)c1,8.16% [at 12.7 µM],–
Cc1cccc(C(=O)N2CCc3cc(CNC(=O)Cc4ccc(F)cc4)ccc32)c1,-0.833%,–
COc1cc(NC(=O)c2noc3c2CSc2ccccc2-3)cc(OC)c1OC,–,1.78 µM (active)
CC(=O)N1CCCc2cc(S(=O)(=O)N3CCC(C(=O)NC4CCCCC4)CC3)ccc21,14.6%,–
COc1ccc([N+](=O)[O-])cc1NC(=O)C(C)OC(=O)C1c2ccccc2Oc2ccccc21 (configuration not stated),19.7%,–
C=CCNC(=S)N/N=C/c1ccc(C)s1,72.7% [at 12.7 µM],–
CC(O)COc1ccccc1 (configuration not stated),25.5%,–
COc1ccc(NC(=O)Cn2c(=O)cc(C)c3c(C)nn(-c4cccc(Cl)c4C)c32)cc1OC,-1.25%,–
CC(=O)NC(c1cccs1)c1cc(Br)c2cccnc2c1O (configuration not stated),7.81% [at 12.7 µM],–
